Source: PubChem BioAssay (National Center for Advancing Translational Sciences (NCATS))
PI5P4Ka inh – qHTS for Inhibitors of phosphatidylinositol 5-phosphate 4-kinase (PI5P4K) | PI5P4Kalpha enzyme, ADP-Glo luminescence, 60 min; hits give low values | hit rate 1.2% among 330,000 | max response, % | AID 652105, 2013 | Phosphatidylinositol 5-phosphate 4-kinase type-2 alpha (Homo sapiens), P48426; active = max response of -50% or lower; inconclusive = between -30% and -50%; inactive = -30% or higher; also: value at the top dose of about 77 µM
Target sequence (P48426 whole entry, looked up): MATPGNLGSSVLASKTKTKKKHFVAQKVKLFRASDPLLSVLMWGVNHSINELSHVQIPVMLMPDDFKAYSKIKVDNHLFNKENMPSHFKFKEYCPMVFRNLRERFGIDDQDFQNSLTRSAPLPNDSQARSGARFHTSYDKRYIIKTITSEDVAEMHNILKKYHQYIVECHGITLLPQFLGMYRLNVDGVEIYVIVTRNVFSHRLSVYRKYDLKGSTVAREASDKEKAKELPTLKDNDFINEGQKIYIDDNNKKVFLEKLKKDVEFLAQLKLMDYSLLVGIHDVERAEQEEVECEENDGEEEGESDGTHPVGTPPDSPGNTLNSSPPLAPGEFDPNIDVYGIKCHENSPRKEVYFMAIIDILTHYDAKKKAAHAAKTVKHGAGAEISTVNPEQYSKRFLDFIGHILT
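Reactions run in 0.038 M HEPES pH 7.4, 0.28 mM EGTA, 0.1% CHAPS and 5% DMSO, with PI5P4Kalpha, substrate, compound and 5 microM ATP final, one hour at room temperature. Readout is ADP-Glo luminescence.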
PLK1 PBD block – qHTS for Inhibitors of PLK1-PDB (polo-like kinase 1 - polo-box domain): Primary Screen. Plk1 PBD binding of FITC phosphopeptide, fluorescence polarization. Potency, µM, usual class: inhibitors. hit rate 2.8% among 360,000. AID 720504, 2013; also: series mostly up to about 57 µM; nearly all actives have a fitted effect of over 65% in size
JMJD2A Tudor inh – qHTS Assay for Inhibitors of JMJD2A-Tudor Domain; AlphaScreen JMJD2A-Tudor / H3K4me3 peptide binding; Potency, µM (doses to about 114 µM), usual class: inhibitors; hit rate 4.4% among 390,000; also: nearly all actives have a fitted effect of over 50% in size
HP1b binding inh – HTS for Inhibitors of HP1-beta Chromodomain Interactions with Methylated Histone Tails. Chromobox protein homolog 1 (Homo sapiens), P83916. AlphaScreen HP1-beta / biotin-H3K9me3 peptide binding. Potency, µM (titrated, usually from 114 µM), actives largely listed as inhibitors. hit rate 0.56% among 390,000. AID 540317, 2011; also: nearly all actives have a fitted effect of over 70% in size
Target sequence (P83916 whole entry, looked up): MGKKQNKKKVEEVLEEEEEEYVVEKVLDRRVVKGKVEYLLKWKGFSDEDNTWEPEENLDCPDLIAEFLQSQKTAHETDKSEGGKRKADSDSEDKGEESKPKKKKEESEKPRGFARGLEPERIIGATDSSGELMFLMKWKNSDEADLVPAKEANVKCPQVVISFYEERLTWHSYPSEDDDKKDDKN
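AlphaScreen: HP1-beta (50 nM) preformed 30 min with biotin-H3(1-18)K9me3 peptide (50 nM) in PBS pH 7.4, 0.01% Tween-20. Compound added for 30 min at RT, then streptavidin donor/nickel chelate acceptor beads (10 ug/mL) for 30 min.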
BAZ2B block – qHTS Assay for Inhibitors of BAZ2B; Bromodomain adjacent to zinc finger domain protein 2B (Homo sapiens), Q9UIF8; AlphaScreen BAZ2B-H3K14Ac peptide displacement; Potency, µM (doses to about 114 µM), hits mostly inhibitors; hit rate 4.4% among 360,000; also: nearly all actives have a fitted effect of over 60% in size
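Complex of BAZ2B and biotin-H3K14Ac (50 nM apiece) forms over 30 min at RT, then faces library compounds up to 110 uM for another 30 min; AlphaScreen beads added, 20 min dark incubation, luminescence read.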
G9a block – qHTS Assay for Inhibitors of Histone Lysine Methyltransferase G9a | G9a H3K9 monomethylation, AlphaScreen, 2 h | Histone-lysine N-methyltransferase EHMT2 (Homo sapiens), Q96KQ7 | Potency, µM (doses to about 102 µM), most hits filed as inhibitors | hit rate 8.8% among 350,000; also: nearly all actives have a fitted effect of over 75% in size
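Using a bead-based AlphaScreen, monomethylated H3K9 product from 2 h room-temperature reactions (G9a 20 nM, peptide 500 nM, SAM 20 uM) was detected with 0.5 ug/mL rabbit anti-H3K9me1 antibody.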
Hits are given with their value; n = inactive; u = inconclusive; x = no result shown; ! = not active in a repeat; [ ] = another dose, or the depositor's remark. Shown are actives, neighbours in structure and some others; about 12% of the full set was active somewhere. Unless noted, calls follow the shape of the dose curve; as a rule, active = well fitted curve in the direction sought with a large enough effect; inconclusive = small, poorly fitted or top-dose-only effect, or another doubt; inactive = no such curve, though single readings can be large; an effect the other way counts as inactive or inconclusive.

SMILES | PI5P4Ka inh | PLK1 PBD block | JMJD2A Tudor inh | HP1b binding inh | BAZ2B block | G9a block
CC(Oc1ccccc1)C(=O)Nc1nc2ccc(S(N)(=O)=O)cc2s1 (stereo not given) | x | x | n | n | n | n
CNCC(O)Cn1c2c(c3ccccc31)CCCC2 (stereo not given) | n | n | 28µM | n | u | 50µM
O=C1N=C(N2CCOCC2)S/C1=C/c1ccc(-c2ccccc2Cl)o1 | x | n | n | n | n | n
CC1=C(C(N)=O)S(=O)(=O)c2ccccc21 | n | 21.2µM | u | n | n | n
CCCC(c1nnnn1C1CCCCC1)N1CCN(C2CCCC2)CC1 (stereo not given) | n | n | n | n | u | u
O=C(Nc1ccc(F)cc1)[C@H](CSCc1ccccc1)N1Cc2ccccc2C1=O | x | x | u | n | n | n
N#CCCCc1cn(-c2nc3ccccc3s2)nn1 | n | n | x | x | x | x
O=[N+]([O-])c1cccc(S(=O)(=O)N2CCN(c3nc(-c4cccs4)nc4ccccc34)CC2)c1 | x | x | n | n | x | x
COc1ccc2c(c1)c(=O)oc1cc3oc(C)c(C)c3cc12 | x | x | x | x | 56µM | u
CCn1c(CCNC(=O)c2ccc(Cl)cc2Cl)n[nH]c1=S | x | n | 7.1µM | n | n | 40µM
S=c1[nH]nc(-c2ccccn2)n1/N=C/c1cccs1 | n | n | 3.5µM | n | 8.9µM | 3.2µM
Cn1c(C(=O)NCCN2CCCCCC2)cc2c(=O)n(C)c3ccccc3c21 | n | n | n | n | u | 35µM
COC(=O)C1=C(C)N(c2cc(Cl)cc(Cl)c2)C(=O)C1 | n | n | n | n | n | 45µM
O=C1CCCC2=C1CC(C(=O)OCc1ccccc1)C(=O)N2Cc1ccccc1 (stereo not given) | n | n | n | n | x | x
O=C(CN1CCN(S(=O)(=O)c2ccc(Cl)s2)CC1)N1CCOCC1 | n | n | n | n | n | n
C=CCN1C(=O)[C@@H]2Cc3c([nH]c4ccccc34)C(c3ccc(O)cc3)N2C1=S (stereo not given in full) | n | n | u | n | u | 44.7µM
COc1ccc(OCC(O)CNCCOc2ccccc2OC)c(C(C)(C)C)c1 (stereo not given) | n | u | 22.4µM | n | 50.1µM | u
Nc1ccc2c(c1)Nc1ccccc1CC2 | n | n | 50µM | n | 28µM | x
Cc1ccccc1CCNC(=O)c1ccc2c(c1)nc1n2CCC(C)C1 (stereo not given) | x | x | n | n | n | n
Cc1nc(CCN2C(=O)c3ccccc3C2=O)n[nH]1 | u | 7.5µM | 25µM | n | u | u
CCc1ccc(OCc2n[nH]c(=S)n2Cc2ccccc2)cc1 | n | n | u | n | n | n
COCCn1nnnc1C(c1cc2cc(OC)ccc2[nH]c1=O)N1CCC(Cc2ccccc2)CC1 (stereo not given) | n | n | n | n | n | n[12.7 µM]
O=C(Nc1cccc([N+](=O)[O-])c1)N1CCN(c2ccccc2)CC1 | n | n | n | n | u | x
COc1ccc(SCC(Cc2ccccc2)N2CCN(CC(C)C)CCC2=O)cc1 (stereo not given) | x | x | n | n | x | x
O=C(NC(=S)Nc1cccc(O)c1)C1CCCCC1 | n | n | n | n | x | x
SMILES | PI5P4Ka inh | PLK1 PBD block | JMJD2A Tudor inh | HP1b binding inh | BAZ2B block | G9a block
O=C(NC1(C(F)(F)F)C(=O)Nc2c1c(=O)[nH]c(=O)n2CCc1ccccc1)c1ccc(Cl)cc1Cl (stereo not given) | x | x | n | n | n | n
CN1CCc2cccc3c2[C@@H]1Cc1ccc(O)c(O)c1-3 | -61 | u | 13µM | u | 35µM | 2µM
CCC(CC)c1nnc(NC(=O)c2cc(C(=O)OC)cc([N+](=O)[O-])c2)s1 | n | 9.5µM | n | n | n | 8.9µM
CC1CCCCN1C(=O)Nc1cccc(Cl)c1 (stereo not given) | n | n | n | n | n | n
CCCN(CC(=O)Nc1ccccc1OC)C(=O)c1ccc2c(c1)NC(=O)C(C)S2 (stereo not given) | n | n | n | n | n | n
Clc1cccc(-c2nnc3sc(-c4ccc5c(c4)OCO5)nn23)c1 | x | x | x | x | n | 10µM
COCCn1c(=S)[nH]c2cc(C(=O)N3CCCC(C)C3)ccc2c1=O (stereo not given) | n | n | n | n | n | x
Cc1cc(C)cc(NC(=O)C(=O)NCC2CCCN2S(=O)(=O)c2cccs2)c1 (stereo not given) | n | n | n | n | n | n[0.501 µM]
C=CCn1c(-c2cccn(Cc3ccc(Cl)cc3)c2=O)n[nH]c1=S | x | n | 10µM | n | n | 4.47µM
O=C(O)CCCNC(=O)/C=C/c1ccco1 | n | u | 7.94µM | 35.5µM | 12.6µM | x
O=C(O)c1ccc([N+](=O)[O-])cc1-c1cc([N+](=O)[O-])ccc1C(=O)O | n | n | n | n | x | x
Cc1cccc(C(=O)NNC(=O)C(=O)NC(C)(C)C)c1 | n | n | u | n | u | 28µM
O=c1[nH]nc(-c2cc(-c3ccccc3)nc3ccccc23)o1 | n | n | x | x | x | x
COc1ccc(-c2ccc(OC)c([C@H]3[C@H]4C=CC[C@@H](C)[C@@H]4C(=O)N3Cc3ccccc3)c2)cc1OC | n | u | 40µM | n | n | n
CCOc1ccc(NC(=O)COC(=O)c2ccc3ncsc3c2)cc1OCC | n | n | n | n | u | 45µM
Cc1occc1-c1nnc(-c2cc([N+](=O)[O-])cc([N+](=O)[O-])c2)o1 | u | n | n | n | u | 31.6µM
CCOC(=O)c1sc2ncnc(N3CCN(c4ccc(OC)cc4)CC3)c2c1C | x | n | u | u | u | 13µM
CN(Cc1ccon1)C(=O)CC1C(=O)NCCN1Cc1ccc(F)c(F)c1 (stereo not given) | n | n | n | n | n | x
CC(NNC(=S)N1CCN(c2ccccn2)CC1)c1nccc2ccccc12 (stereo not given) | n | n | 20µM | 25µM | x | x
CCn1c(-c2cccc(Cl)c2)n[nH]c1=S | n | n | 7.1µM | n | n | 6.3µM
CC1CCCN(C(c2ccccc2)c2sc3ncnn3c2O)C1 (stereo not given) | n | n | n | n | n | x
CCn1nc(NS(=O)(=O)c2ccc([N+](=O)[O-])cc2)c2cc3cccc(C)c3nc21 | n | n | u | n | u | 17.8µM
CC(C)C1Cc2c(sc(NC(=S)NC(=O)c3ccccc3)c2C#N)CO1 (stereo not given) | n | 24µM | n | n | n | n
Cc1cc(NC(=O)CCCn2c(C)c3cnn(-c4ccccc4)c(=O)c3c2C)ccc1Br | x | x | u | n | u | n
O=C(N/N=C/c1oc(O)c2ccccc12)c1ccccc1 | n | n | n | n | n | 11µM
CN1CCN(CCCNC(=O)c2ccc3c(c2)N(Cc2ccccc2)CCS3)CC1 | n | n | u | n | n | 79.4µM
O=C1NC(=S)SC1=Cc1ccc(Cl)cc1 | -51.0 | u | u | n | x | x
CC(C)(CO)Nc1ccc([N+](=O)[O-])cc1[N+](=O)[O-] | n | n | n | n | n | n
Cc1ccc(C(=O)Nc2cccnc2)cc1[N+](=O)[O-] | n | u | n | n | n | u
